Laboratory results taken from the supplement of paper PMC12669032.

How the values were obtained:
Experiment in all cases: growth AUC relative to DMSO control (median of replicates) (fraction); higher = more growth (less inhibition), active = hit call of the paper
Details in all cases: 20 µM; 24 h;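 active = AUC reduced over 20% with Padj below 0.05 in at least 2 of 3 replicates; inactive = otherwise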
Coprococcus comes = system: Coprococcus comes
Procedure, shortened: (§1)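 Hourly OD600 readings over 24 h tracked anaerobic gut bacterial monocultures grown at 37 °C in mGAM from OD600 0.05 with 20 µM compound (1% DMSO). After the minimum OD was set to 0, area under the growth curve was normalised to the plate median of solvent-only wells, or to row and column medians on the industrial chemical plate. Values are medians of three biological replicates grown on separate days.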

Escherichia coli ED1a = system: Escherichia coli ED1a
Procedure, shortened: as §1

Escherichia coli IAI1 = system: Escherichia coli IAI1
Procedure, shortened: as §1

Eubacterium rectale = system: Eubacterium rectale
Procedure, shortened: as §1

[1] = system: Fusobacterium nucleatum subsp. animalis
Procedure, shortened: as §1

Lactobacillus gasseri = system: Lactobacillus gasseri
Procedure, shortened: as §1

Lactobacillus paracasei = system: Lactobacillus paracasei
Procedure, shortened: as §1

Odoribacter splanchnicus = system: Odoribacter splanchnicus
Procedure, shortened: as §1

[2] = system: Parabacteroides distasonis
Procedure, shortened: as §1

Parabacteroides merdae = system: Parabacteroides merdae
Procedure, shortened: as §1

Roseburia intestinalis = system: Roseburia intestinalis
Procedure, shortened: as §1

Streptococcus salivarius = system: Streptococcus salivarius
Procedure, shortened: as §1

Measured: growth AUC

COC(=O)NCc1cc(/C(C)=N/OCc2cccc(C)n2)ccc1Cl
inactive: Coprococcus comes 1.03 | Escherichia coli ED1a 1.01 | Escherichia coli IAI1 0.972 | Eubacterium rectale 0.998 | [1] 0.933 | Lactobacillus gasseri 0.911 | Lactobacillus paracasei 0.969 | Odoribacter splanchnicus 1.01 | [2] 0.919 | Parabacteroides merdae 0.955 | Roseburia intestinalis 0.957 | Streptococcus salivarius 1.01

CCOP(=S)(OCC)SCSP(=S)(OCC)OCC
inactive: Coprococcus comes 0.997 | Escherichia coli ED1a 0.983 | Escherichia coli IAI1 1.01 | Eubacterium rectale 0.954 | [1] 1.04 | Lactobacillus gasseri 0.988 | Lactobacillus paracasei 1.07 | Odoribacter splanchnicus 1.01 | [2] 1 | Parabacteroides merdae 0.997 | Roseburia intestinalis 1.09 | Streptococcus salivarius 0.958

COP(=S)(OC)Oc1ccc([N+](=O)[O-])cc1
inactive: Coprococcus comes 0.992 | Escherichia coli ED1a 0.999 | Escherichia coli IAI1 1 | Eubacterium rectale 1.13 | [1] 1.13 | Lactobacillus gasseri 0.915 | Lactobacillus paracasei 0.989 | Odoribacter splanchnicus 0.771 | [2] 0.93 | Parabacteroides merdae 0.964 | Roseburia intestinalis 0.917 | Streptococcus salivarius 0.968

O=C(O)c1ccccc1C(=O)Nc1cccc2ccccc12
inactive: Coprococcus comes 0.971 | Escherichia coli ED1a 1.05 | Escherichia coli IAI1 1 | Eubacterium rectale 1.08 | [1] 1.06 | Lactobacillus gasseri 0.979 | Lactobacillus paracasei 1.02 | Odoribacter splanchnicus 1.06 | [2] 0.979 | Parabacteroides merdae 0.987 | Roseburia intestinalis 0.993 | Streptococcus salivarius 0.932

CCc1cc(C)cc(CC)c1-c1c(OC(=O)C(C)(C)C)n2n(c1=O)CCOCC2
inactive: Coprococcus comes 0.964 | Escherichia coli ED1a 0.99 | Escherichia coli IAI1 0.976 | Eubacterium rectale 1.14 | [1] 1.1 | Lactobacillus gasseri 0.845 | Lactobacillus paracasei 1.03 | Odoribacter splanchnicus 1.03 | [2] 0.851 | Parabacteroides merdae 1.01 | Roseburia intestinalis 0.981 | Streptococcus salivarius 1.02

CNC(=O)N(C)c1nnc(C(C)(C)C)s1
inactive: Coprococcus comes 0.995 | Escherichia coli ED1a 0.99 | Escherichia coli IAI1 0.945 | Eubacterium rectale 0.931 | [1] 0.969 | Lactobacillus gasseri 1.16 | Lactobacillus paracasei 0.941 | Odoribacter splanchnicus 0.963 | [2] 0.973 | Parabacteroides merdae 1 | Roseburia intestinalis 1.03 | Streptococcus salivarius 0.959

CCOC(=O)N(C)C(=O)CSP(=S)(OCC)OCC
inactive: Coprococcus comes 1.01 | Escherichia coli ED1a 1.01 | Escherichia coli IAI1 0.987 | Eubacterium rectale 0.898 | [1] 1.1 | Lactobacillus gasseri 1.03 | Lactobacillus paracasei 1.03 | Odoribacter splanchnicus 1.03 | [2] 0.999 | Parabacteroides merdae 0.985 | Roseburia intestinalis 1.03 | Streptococcus salivarius 1

Cc1ccc(NC(=O)N(C)C)cc1Cl
inactive: Coprococcus comes 0.996 | Escherichia coli ED1a 0.985 | Escherichia coli IAI1 0.982 | Eubacterium rectale 0.965 | [1] 0.916 | Lactobacillus gasseri 1.12 | Lactobacillus paracasei 0.954 | Odoribacter splanchnicus 1.02 | [2] 1.05 | Parabacteroides merdae 0.972 | Roseburia intestinalis 1.02 | Streptococcus salivarius 1.02

COP(=S)(OC)Oc1cc(Cl)c(Br)cc1Cl
inactive: Coprococcus comes 0.982 | Escherichia coli ED1a 0.987 | Escherichia coli IAI1 0.965 | Eubacterium rectale 1.03 | [1] 0.952 | Lactobacillus gasseri 1.06 | Lactobacillus paracasei 0.996 | Odoribacter splanchnicus 1.02 | [2] 0.946 | Parabacteroides merdae 0.917 | Roseburia intestinalis 1.03 | Streptococcus salivarius 0.995

COC(=O)c1ccccc1S(=O)(=O)NC(=O)Nc1nc(C)nc(OC)n1
inactive: Coprococcus comes 0.975 | Escherichia coli ED1a 0.963 | Escherichia coli IAI1 0.958 | Eubacterium rectale 1.05 | [1] 0.913 | Lactobacillus gasseri 0.934 | Lactobacillus paracasei 0.933 | Odoribacter splanchnicus 1.07 | [2] 0.977 | Parabacteroides merdae 0.962 | Roseburia intestinalis 0.978 | Streptococcus salivarius 0.935

CNC(=O)Oc1ccccc1C(C)C
inactive: Coprococcus comes 1.04 | Escherichia coli ED1a 1.01 | Escherichia coli IAI1 1.02 | Eubacterium rectale 1.07 | [1] 1.07 | Lactobacillus gasseri 1.04 | Lactobacillus paracasei 0.861 | Odoribacter splanchnicus 1.03 | [2] 0.998 | Parabacteroides merdae 1.03 | Roseburia intestinalis 1.06 | Streptococcus salivarius 1.04

O=C(O)CNCP(=O)(O)O
inactive: Coprococcus comes 1 | Escherichia coli ED1a 1 | Escherichia coli IAI1 1 | Eubacterium rectale 1.01 | [1] 1.08 | Lactobacillus gasseri 1.04 | Lactobacillus paracasei 0.949 | Odoribacter splanchnicus 1.08 | [2] 1.01 | Parabacteroides merdae 1.04 | Roseburia intestinalis 0.966 | Streptococcus salivarius 1.03

CCCN(CCC)N=O
inactive: Coprococcus comes 1.02 | Escherichia coli ED1a 1.03 | Escherichia coli IAI1 1 | Eubacterium rectale 0.979 | [1] 0.989 | Lactobacillus gasseri 0.956 | Lactobacillus paracasei 0.984 | Odoribacter splanchnicus 1.06 | [2] 1.11 | Parabacteroides merdae 1.03 | Roseburia intestinalis 0.988 | Streptococcus salivarius 0.967

Nc1ncn[nH]1
inactive: Coprococcus comes 0.974 | Escherichia coli ED1a 1.02 | Escherichia coli IAI1 1.01 | Eubacterium rectale 0.987 | [1] 1.1 | Lactobacillus gasseri 0.942 | Lactobacillus paracasei 0.995 | Odoribacter splanchnicus 1.03 | [2] 1.02 | Parabacteroides merdae 0.981 | Roseburia intestinalis 0.985 | Streptococcus salivarius 0.997

COc1ccc(C(c2ccc(OC)cc2)C(Cl)(Cl)Cl)cc1
inactive: Coprococcus comes 0.978 | Escherichia coli ED1a 1.04 | Escherichia coli IAI1 0.967 | Eubacterium rectale 0.882 | [1] 1.06 | Lactobacillus gasseri 1.13 | Lactobacillus paracasei 1.02 | Odoribacter splanchnicus 1 | [2] 0.938 | Parabacteroides merdae 0.71 | Roseburia intestinalis 0.987 | Streptococcus salivarius 0.992

CCN(CC)C(=O)C(C)Oc1cccc2ccccc12 (stereo unspecified)
inactive: Coprococcus comes 1.01 | Escherichia coli ED1a 0.979 | Escherichia coli IAI1 1.01 | Eubacterium rectale 0.983 | [1] 1.02 | Lactobacillus gasseri 1.03 | Lactobacillus paracasei 0.977 | Odoribacter splanchnicus 0.96 | [2] 0.997 | Parabacteroides merdae 1.02 | Roseburia intestinalis 1.08 | Streptococcus salivarius 0.959

CCNc1nc(NC(C)C)[nH]c(=O)n1
inactive: Coprococcus comes 0.992 | Escherichia coli ED1a 1.03 | Escherichia coli IAI1 1.05 | Eubacterium rectale 0.992 | [1] 1.06 | Lactobacillus gasseri 1.03 | Lactobacillus paracasei 0.963 | Odoribacter splanchnicus 0.994 | [2] 1.02 | Parabacteroides merdae 1 | Roseburia intestinalis 1.04 | Streptococcus salivarius 1.02

COP(=S)(OC)Oc1c(Cl)cc(C)cc1Cl
inactive: Coprococcus comes 0.99 | Escherichia coli ED1a 0.983 | Escherichia coli IAI1 0.99 | Eubacterium rectale 1 | [1] 0.971 | Lactobacillus gasseri 0.925 | Lactobacillus paracasei 1.06 | Odoribacter splanchnicus 0.97 | [2] 0.96 | Parabacteroides merdae 0.998 | Roseburia intestinalis 0.912 | Streptococcus salivarius 0.972

COCc1cnc(C2=NC(C)(C(C)C)C(=O)N2)c(C(=O)O)c1 (stereo unspecified)
inactive: Coprococcus comes 0.971 | Escherichia coli ED1a 1 | Escherichia coli IAI1 0.982 | Eubacterium rectale 1.09 | [1] 1.05 | Lactobacillus gasseri 0.91 | Lactobacillus paracasei 0.934 | Odoribacter splanchnicus 1.05 | [2] 1.03 | Parabacteroides merdae 0.987 | Roseburia intestinalis 0.978 | Streptococcus salivarius 0.977

Oc1ccccc1-c1ccccc1
inactive: Coprococcus comes 1 | Escherichia coli ED1a 1.02 | Escherichia coli IAI1 1.05 | Eubacterium rectale 0.984 | [1] 0.988 | Lactobacillus gasseri 1.08 | Lactobacillus paracasei 0.923 | Odoribacter splanchnicus 1.03 | [2] 0.976 | Parabacteroides merdae 1.04 | Roseburia intestinalis 0.939 | Streptococcus salivarius 1.04

CNC(=O)/C=C(\C)OP(=O)(OC)OC
inactive: Coprococcus comes 1.05 | Escherichia coli ED1a 1.05 | Escherichia coli IAI1 1.02 | Eubacterium rectale 0.999 | [1] 1.02 | Lactobacillus gasseri 1.03 | Lactobacillus paracasei 1.06 | Odoribacter splanchnicus 0.989 | [2] 1.03 | Parabacteroides merdae 1.01 | Roseburia intestinalis 1.07 | Streptococcus salivarius 1.04

O=[N+]([O-])/N=C1\NCCN1Cc1ccc(Cl)nc1
inactive: Coprococcus comes 0.975 | Escherichia coli ED1a 1.02 | Escherichia coli IAI1 1 | Eubacterium rectale 1.06 | [1] 1.06 | Lactobacillus gasseri 0.862 | Lactobacillus paracasei 0.951 | Odoribacter splanchnicus 1.09 | [2] 1.02 | Parabacteroides merdae 1.07 | Roseburia intestinalis 0.955 | Streptococcus salivarius 0.97

CCC1COC(Cn2cncn2)(c2ccc(Cl)cc2Cl)O1 (stereo unspecified)
inactive: Coprococcus comes 0.982 | Escherichia coli ED1a 0.988 | Escherichia coli IAI1 0.96 | Eubacterium rectale 0.755 | [1] 0.917 | Lactobacillus gasseri 1.1 | Lactobacillus paracasei 0.92 | Odoribacter splanchnicus 0.983 | [2] 1 | Parabacteroides merdae 0.948 | Roseburia intestinalis 0.936 | Streptococcus salivarius 0.948
